In publication PMC8384837, “Expanding the binding specificity for RNA recognition by a PUF domain”:

What was measured:
Assay in all cases: yeast three-hybrid, YBZ-1, SC-Leu-His + 0.5 mM 3-AT, 4 days
Details in all cases: tags: N-Gal4 AD-HA kept; label: inside an RPR1-promoter hybrid RNA with tandem MS2 sites; ssRNA
[1] = target: PUM1 PUF domain R8-GYR (Homo sapiens, UniProt Q14671 828-1176, N1122G;Q1126R)
Outline: (§1)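 Each repeat of the Pumilio-1 PUF domain was randomized at its three base-contacting residues, and these libraries were co-expressed from a centromeric plasmid with matching RNA elements in strain YBZ-1. After four days on SC-Leu (input) or SC-Leu-His + 0.5 mM 3-AT (selection), the repeat regions were PCR-amplified and Illumina-sequenced. The interaction score compares variant frequency between input and selection as a log change, computed in log2 with a pseudocount of 1 for absent variants.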

[2] = target: PUM1 PUF domain R8-RHW (Homo sapiens, UniProt Q14671 828-1176, N1122R;Y1123H;Q1126W)
Outline: as §1

[3] = target: PUM1 PUF domain R8-KRK (Homo sapiens, UniProt Q14671 828-1176, N1122K;Y1123R;Q1126K)
Outline: as §1

[4] = target: PUM1 PUF domain R1-YGR (Homo sapiens, UniProt Q14671 828-1176, S863Y;R864G;Q867R)
Outline: as §1

[5] = target: PUM1 PUF domain R1-RCT (Homo sapiens, UniProt Q14671 828-1176, S863R;R864C;Q867T)
Outline: as §1

[6] = target: PUM1 PUF domain R4-PYS (Homo sapiens, UniProt Q14671 828-1176, N971P;H972Y;Q975S)
Outline: as §1

[7] = target: PUM1 PUF domain R4-DFL (Homo sapiens, UniProt Q14671 828-1176, N971D;H972F;Q975L)
Outline: as §1

[8] = target: PUM1 PUF domain R7-DNV (Homo sapiens, UniProt Q14671 828-1176, S1079D;E1083V)
Outline: as §1

[9] = target: PUM1 PUF domain R7-RSW (Homo sapiens, UniProt Q14671 828-1176, S1079R;N1080S;E1083W)
Outline: as §1

[10] = target: PUM1 PUF domain R3-PHH (Homo sapiens, UniProt Q14671 828-1176, C935P;R936H;Q939H)
Outline: as §1

Sequence: GGCUAGAACUAGUGGAUCCCCCGGCGCCCGGCGGCUCGAGCCCGGGUAAGCGUAAAUAGUCUGCAUGCCGCCGGGCGCCAUGCCUGCAGGUCGACUCUAGAAAACAUG
- binding signal [1]: 5.09 log2 enrichment (interaction score)
- binding signal [2]: 4.05 log2 enrichment (interaction score)
- binding signal [3]: 4.95 log2 enrichment (interaction score)

Sequence: GGCUAGAACUAGUGGAUCCCCCGGCGCCCGGCGGCUCGAGCCCGGGUAAGUGUAAAUGGUCUGCAUGCCGCCGGGCGCCAUGCCUGCAGGUCGACUCUAGAAAACAUG
- binding signal [4]: 2.18 log2 enrichment (interaction score)
- binding signal [5]: 3.84 log2 enrichment (interaction score)

Sequence: GGCUAGAACUAGUGGAUCCCCCGGCGCCCGGCGGCUCGAGCCCGGGUAAGUGUAUAUAGUCUGCAUGCCGCCGGGCGCCAUGCCUGCAGGUCGACUCUAGAAAACAUG
- binding signal [6]: 5.95 log2 enrichment (interaction score)
- binding signal [7]: 2.93 log2 enrichment (interaction score)

Sequence: GGCUAGAACUAGUGGAUCCCCCGGCGCCCGGCGGCUCGAGCCCGGGUAAGUGUAAAUCGUCUGCAUGCCGCCGGGCGCCAUGCCUGCAGGUCGACUCUAGAAAACAUG
- binding signal [4]: 5.61 log2 enrichment (interaction score)

Sequence: GGCUAGAACUAGUGGAUCCCCCGGCGCCCGGCGGCUCGAGCCCGGGUAAGUUUAAAUAGUCUGCAUGCCGCCGGGCGCCAUGCCUGCAGGUCGACUCUAGAAAACAUG
- binding signal [8]: 3.87 log2 enrichment (interaction score)
- binding signal [9]: 2.57 log2 enrichment (interaction score)

Sequence: GGCUAGAACUAGUGGAUCCCCCGGCGCCCGGCGGCUCGAGCCCGGGUAAGUGUACAUAGUCUGCAUGCCGCCGGGCGCCAUGCCUGCAGGUCGACUCUAGAAAACAUG
- binding signal [6]: 5.7 log2 enrichment (interaction score)

Sequence: GGCUAGAACUAGUGGAUCCCCCGGCGCCCGGCGGCUCGAGCCCGGGUAAGUGUAAUUAGUCUGCAUGCCGCCGGGCGCCAUGCCUGCAGGUCGACUCUAGAAAACAUG
- binding signal [10]: 2.2 log2 enrichment (interaction score)

Sequence: GGCUAGAACUAGUGGAUCCCCCGGCGCCCGGCGGCUCGAGCCCGGGUAAGUGUAAAUAGUCUGCAUGCCGCCGGGCGCCAUGCCUGCAGGUCGACUCUAGAAAACAUG
- binding signal [1]: 5.16 log2 enrichment (interaction score)
- binding signal [7]: 5.04 log2 enrichment (interaction score)
- binding signal [10]: 4.19 log2 enrichment (interaction score)
- binding signal [2]: 2.9 log2 enrichment (interaction score)
- binding signal [3]: 3.65 log2 enrichment (interaction score)

Sequence: GGCUAGAACUAGUGGAUCCCCCGGCGCCCGGCGGCUCGAGCCCGGGUAAGUGUAAAUUGUCUGCAUGCCGCCGGGCGCCAUGCCUGCAGGUCGACUCUAGAAAACAUG
- binding signal [4]: 6.42 log2 enrichment (interaction score)
- binding signal [5]: 4.25 log2 enrichment (interaction score)
